Data as given in PubChem BioAssay (NCI).
Compounds without any hit were thinned out: in the full panel of roughly 79,000, 15% have a hit. Unmarked numbers belong to inactive results. Activity calls are given as the source filed them. No stated cut-off is given here; in the data, active means growth inhibition above about 70%; inactive means the rest. Where a SMILES comes first, the peptide text is derived from it. The star is where a group is joined. Fmoc = O=C(OCC1c2ccccc2-c2ccccc21)*; Boc = CC(C)(C)OC(=O)*

Key:
[1] = NCI Yeast Anticancer Drug Screen. Data for the rad50 strain (AID 155);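 further: 0% = growth of vehicle-only cultures of the same strain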; settings: S. cerevisiae rad50 strain growth inhibition, hits give high values
Method in brief: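 Yeast carrying a defined DNA repair defect were exposed to test compounds, and growth was compared with vehicle-treated controls to give percent inhibition.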

[2] = NCI Yeast Anticancer Drug Screen. Data for the mec2-1 strain (AID 157); settings: S. cerevisiae mec2-1 strain, hits give high values
Method in brief: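 Strain: mec2-1 (DNA repair/cell cycle alteration). Compound exposure, then growth measured; inhibition expressed relative to vehicle.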

[3] = NCI Yeast Anticancer Drug Screen. Data for the sgs1 mgt1 strain (AID 161);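 further: 0% = growth of cultures given vehicle only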; settings: S. cerevisiae sgs1 mgt1 strain, hits give high values
Method in brief: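 Inhibition of yeast growth, normalised to vehicle-treated controls, is reported for a strain bearing genetic alterations in DNA damage repair.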

[4] = NCI Yeast Anticancer Drug Screen. Data for the cln2 rad14 strain (AID 165);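 further: 0% = growth equal to vehicle treated cultures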; settings: S. cerevisiae cln2 rad14 strain, hits give high values
Method in brief: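 Compounds are applied to the cln2 rad14 yeast strain, and growth is then compared with that of vehicle-treated cultures to give inhibition.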

[5] = NCI Yeast Anticancer Drug Screen. Data for the bub3 strain (AID 167); settings: S. cerevisiae bub3 mutant strain, hits give high values
Method in brief: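 Compounds were applied to a genetically altered yeast strain carrying a cell-cycle control defect. Growth inhibition was scored against vehicle-treated controls.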

[6] = NCI Yeast Anticancer Drug Screen. Data for the mlh1 rad18 strain (AID 175); settings: S. cerevisiae mlh1 rad18 strain growth inhibition, hits give high values
Method in brief: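 Read-out is yeast growth inhibition, calculated against vehicle-only controls. The compound was applied to a strain engineered with DNA damage repair alterations.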

[7] = at 5.0 µM (retest, dose inferred, filed as 0.5)
[8] = at 50.0 µM (retest, dose inferred, filed as 5.0)

| Structure (SMILES) | growth inhibition [1, 7] | growth inhibition [1, 8] | growth inhibition ([1]; at 50.0 µM) | growth inhibition [2, 7] | growth inhibition [2, 8] | growth inhibition ([2]; at 50.0 µM) | growth inhibition [3, 7] | growth inhibition [3, 8] | growth inhibition ([3]; at 50.0 µM) | growth inhibition [4, 7] | growth inhibition [4, 8] | growth inhibition ([4]; at 50.0 µM) | growth inhibition [5, 7] | growth inhibition [5, 8] | growth inhibition ([5]; at 50.0 µM) | growth inhibition [6, 7] | growth inhibition [6, 8] | growth inhibition ([6]; at 50.0 µM) |
| --- | --- | --- | --- | --- | --- | --- | --- | --- | --- | --- | --- | --- | --- | --- | --- | --- | --- | --- |
| CC(C)(C)c1ccc(C(=O)n2c(=S)oc3ccc(Cl)cc32)cc1 | 50% | 85% (active) | 65% | 44% | 91% (active) | 61.4% | 46% | 92% (active) | 81.8% (active) | 39% | 73% (active) | 39.5% | 43% | 64% | 59.5% | 51% | 88% (active) | 63% |
| C(=C\[n+]1ccc2ccccc2c1)/c1ccccc1 | -3% | 35% | 80% (active) | -2% | 12% | 26.9% | -4% | 38% | 68.7% | -3% | -3% | 42.5% | -5% | 27% | 8% | 10% | 10% | 74.9% (active) |
| CCCCN(CCCC)CN1C(=O)/C(=C/c2ccc(NC(C)=O)cc2)NC1=S | 7% | 62% | 78% (active) | -7% | 64% | 79.6% (active) | -1% | 64% | 79.9% (active) | -2% | 63% | 79.8% (active) | -15% | 53% | 72.7% (active) | -3% | 79% (active) | 86.2% (active) |
| O=C1C=CC(=O)C2C1Cc1ccccc1C2c1ccccc1 (centres undefined) | 15% | 97% (active) | 98.8% (active) | 26% | 98% (active) | 99.3% (active) | 58% | 98% (active) | 99% (active) | 9% | 92% (active) | 98.8% (active) | 14% | 98% (active) | 98.8% (active) | 23% | 98% (active) | 98.5% (active) |
| CC1([N+](=O)[O-])C(=O)C2(N3CCOCC3)CCCC2C1c1ccccc1 (centres undefined) | -9% | 75% (active) | -2% | -7% | 99% (active) | -0.3% | -1% | 90% (active) | 4.95% | 1% | 40% | -7.7% | -12% | 98% (active) | -5.2% | 10% | 96% (active) | 7.65% |
| COc1ccc(S)cc1 | 0% | 72% (active) | 78.9% (active) | 3% | 51% | 39.7% | 0% | 89% (active) | 94% (active) | -3% | 80% (active) | 69.5% | 0% | 62% | 76.5% (active) | 2% | 86% (active) | 83.8% (active) |
| CCCCOC(=O)C(=O)/C(=C/N1C(=O)/C(=C/C(C)=C/c2ccccc2)SC1=S)C(=O)C=C(C)C | 0% | 8% | 39.7% | -13% | 10% | 63.4% | -10% | 5% | 50.5% | -25% | 11% | 46.8% | -10% | 26% | 68% | 1% | 14% | 71.1% (active) |
| CC/C(Cl)=N\OC(=O)Nc1ccc(F)c(Cl)c1 | -8% | 98% (active) | 58.5% | 5% | 96% (active) | 84.4% (active) | 36% | 99% (active) | 83.7% (active) | 31% | 75% (active) | 51% | 5% | 92% (active) | 78.2% (active) | -8% | 94% (active) | 69.3% |
| Nc1ccccc1CCc1ccccc1 | 0% | 79% (active) | 96.9% (active) | 0% | 74% (active) | 84.5% (active) | 2% | 85% (active) | 41.8% | -1% | 78% (active) | 67% | 0% | 74% (active) | 90.8% (active) | 28% | 91% (active) | 85.7% (active) |
| O=C1C(Cl)=C(N2CCN(c3ccccn3)CC2)C(=O)c2ncccc21 | 40% | 94% (active) | 85.3% (active) | 21% | 98% (active) | 88.8% (active) | 23% | 97% (active) | 91% (active) | 10% | 96% (active) | 89.4% (active) | 50% | 98% (active) | 88.6% (active) | 34% | 97% (active) | 89.1% (active) |
| Cc1cccnc1NC(=S)Nc1ccccc1Cl | 2% | 99% (active) | 89.5% (active) | 12% | 99% (active) | 91.3% (active) | 28% | 99% (active) | 93.2% (active) | -12% | 99% (active) | 85.8% (active) | 18% | 95% (active) | 91.8% (active) | 28% | 99% (active) | 89.5% (active) |
| NNc1nc(Nc2ccccc2)nc(Nc2ccccc2)n1 | -8% | 93% (active) | 51.9% | -5% | 10% | 42% | -9% | 56% | 45.5% | -9% | 52% | 37.5% | -4% | 44% | 48.5% | -2% | 51% | 41.6% |
| Cc1ncn(-c2ccccc2O)c1C | -3% | 7% | -10.3% | -8% | -20% | 8.05% | -7% | -14% | -28.7% | -2% | -8% | 31.7% | -3% | -27% | -5.75% | -9% | 9% | -28.3% |
| N=C(N)SCc1ccc(Br)cc1 | -13% | -17% | -2.75% | -29% | -23% | 13.8% | -20% | -15% | -15.9% | -16% | -4% | 27.6% | -18% | 35% | 16.9% | -29% | 2% | 19.9% |
| CN(C)CC(CN(C)C)C(=O)c1ccc2c(c1)OCO2 | -8% | -30% | 84.7% (active) | -15% | -13% | 87% (active) | -10% | -20% | 92.6% (active) | -6% | -8% | 58.1% | -5% | 25% | 58.6% | 0% | -20% | 93% (active) |
| CC(C)c1ccc(N2C(=O)C=CC2=O)cc1 | 98% (active) | 97% (active) | 99.7% (active) | 98% (active) | 99% (active) | 99.7% (active) | 95% (active) | 98% (active) | 99.5% (active) | 91% (active) | 99% (active) | 99.5% (active) | 98% (active) | 98% (active) | 99.5% (active) | 95% (active) | 98% (active) | 99.2% (active) |
| COc1ccc2c(c1)Cc1cc(NC(=O)N(CCCl)N=O)ccc1-2 | -2% | 85% (active) | 90.2% (active) | 2% | 88% (active) | 55.9% | 3% | 77% (active) | 89.2% (active) | -5% | 49% | -0.85% | -11% | 41% | 22.9% | 28% | 94% (active) | 95.6% (active) |
| CC(C)(C)OC(=O)NCCCCC(NC(=O)OCC1c2ccccc2-c2ccccc21)C(=O)N1CCCC1C(=O)NCC(N)=O (stereo not drawn) (Fmoc-Lys(Boc)-Pro-Gly-NH2; configuration not given here) | 10% | 98% (active) | 86.8% (active) | 13% | 95% (active) | 94.4% (active) | 5% | 89% (active) | 90.3% (active) | 10% | 91% (active) | 82.8% (active) | -10% | 97% (active) | 93.1% (active) | 19% | 97% (active) | 93.3% (active) |
